As usually defined, the inhibition is the drop in the measured response relative to a control, in per cent.

The campaign covered roughly 220,000 compounds. About 2,000 (0.91%) were called active. Another 2% or so got no clear call; they are omitted. Rule as the data show it: inconclusive = inhibition above about 80% without an active follow-up result; inactive = below that; test concentration not stated here. These entries were drawn from the full list. Potency and affinity values are given separately.

The assay can be described thus: M. tuberculosis H37Rv growth inhibitors, H37Rv strain (AID 1626).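 Also: bacteria incubated seven days before Alamar blue readout; 0% = bacteria only wells and 100% = bacteria with antibiotic wells.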 Particulars: stronger effect = higher value, concentration not given here.
Turning to `CCc1ccc(-c2nn(-c3cc(Cl)ccc3[N+](=O)[O-])c(=O)c3ccccc23)cc1`, the inhibition was 3.9% (inactive).

For the compound `CC(C)=C1SC(N2CCOCC2)=NC1=O`, the inhibition is -2.58% (inactive).

For the compound `Cc1c(C(=O)O)cccc1N1C(=O)Nc2ccccc2N1O`, the inhibition was 5.34% (inactive).

Regarding `c1ccc(-c2nc(CSc3nnc(-c4cccs4)o3)cs2)cc1`, the inhibition is 2.37% (inactive).

On to `c1ccc(-c2nnc(CSc3nnc(-c4cccs4)o3)o2)cc1`, for which the inhibition is 39.4% (inactive).

In the case of `Clc1ccc(-c2nnc(CSc3nnc(-c4cccs4)o3)o2)cc1`, the inhibition is 12.5% (inactive).

On to `Cc1ccc(Nc2nc(CSc3n[nH]c(N)n3)cs2)cc1`, for which the inhibition was 9.31% (inactive).

`O=C(Nc1nc(-c2cccc3ccccc23)cs1)c1ccc2c(c1)S(=O)(=O)c1ccccc1C2=O`: the inhibition was 4.24% (inactive).

`Cc1cccc(NC(=S)N(Cc2cccs2)Cc2cc3cc(C)ccc3[nH]c2=O)c1`: the inhibition was 8.62% (inactive).

With `CC(=O)O/C(=C\c1cn(C(C)=O)c2ccccc12)C(=O)O`, the inhibition is 7.86% (inactive).

Take `COc1cc(-c2nnc(SCC(=O)c3ccccc3)o2)cc(OC)c1OC`: the inhibition was -0.24% (inactive).

`CCOC(=O)CSc1nnc(-c2cccnc2)o1`: the inhibition was -8.92% (inactive).

Turning to `COc1cc(OC)cc(-c2nnc(SCC(=O)N3CCCC3)o2)c1`, the inhibition is 14.8% (inactive).

With `CCOC(=O)CSc1nnc(-c2ccccc2)o1`, the inhibition is 27.1% (inactive).

On to `COc1cc(OC)cc(-c2nnc(SCC(=O)N3CCCCC3)o2)c1`, for which the inhibition is 13.8% (inactive).

`CCOC(=O)N1CCN(C(=O)CSc2nnc(Cc3ccccc3)o2)CC1`: the inhibition was 3.59% (inactive).

For `O=C(CSc1nnc(COc2ccccc2)o1)N1CCN(c2ccccc2)CC1`, the inhibition is 7.79% (inactive).

Consider `CCCCN(CCCC)C(=O)CSc1nnc(-c2cc(OC)c(OC)c(OC)c2)o1`, for which the inhibition was 5.31% (inactive).

In the case of `Cc1ccc(C)n1-c1c(C(=O)NN)cnn1-c1ccccc1`, the inhibition was -0.22% (inactive).

Take `C=CCn1c(-c2cccnc2)n[nH]c1=S`: the inhibition was 4.66% (inactive).

Turning to `O=C1CCC/C(=N\NC(=O)COc2ccc(Cl)cc2)C1`, the inhibition was -2.69% (inactive).

In the case of `O=C(Cn1cnc2ccccc2c1=O)Nc1ccccc1N1CCOCC1`, the inhibition was 2.06% (inactive).

On to `CN1CCN(c2ccccc2NC(=O)c2cc(Br)ccc2Cl)CC1`, for which the inhibition is 12.3% (inactive).

Take `COC(=O)C(Cc1ccccc1)NC(=S)NC(=O)c1ccccc1` (centres undefined): the inhibition is 3.22% (inactive).

`CCOC(=O)c1c(C)[nH]c(C)c1C(=O)CSc1nnc(-c2cc(OC)c(OC)c(OC)c2)o1`: the inhibition was -2.95% (inactive).

On to `COc1cc(-c2nnc(SCC(=O)N3CCCC3)o2)cc(OC)c1OC`, for which the inhibition was -3.99% (inactive).

Turning to `COc1ccc(N2CCC(CNC(=O)Nc3cccc(OC)c3)C2)cc1` (centres undefined), the inhibition was 8.56% (inactive).

As to `COc1ccc(NC(=S)N2C3CCC2CC(NC(=O)NC24CC5CC(CC(C5)C2)C4)C3)c(OC)c1` (centres undefined), the inhibition is 40.3% (inactive).

Consider `CCOCC(=O)Nc1ccc([N+](=O)[O-])cc1C`, for which the inhibition is 4.52% (inactive).

In the case of `COc1ccc(CC2(CO)CCN(Cc3cc4ccccc4o3)CC2)cc1`, the inhibition is 5.84% (inactive).

As to `CC(Sc1ccccc1)C(=O)NN=C1CCCC1` (centres undefined), the inhibition was -0.55% (inactive).

Consider `CC1CCc2nc(NC(=O)CN3CCOCC3)sc2C1` (centres undefined), for which the inhibition was 23.3% (inactive).

Regarding `CC1CCc2nc(NC(=O)CN3CCN(c4ccc(F)cc4)CC3)sc2C1` (centres undefined), the inhibition is 18.4% (inactive).

`COc1ccc(N2CCN(CC(=O)Nc3nnc(-c4ccccc4)s3)CC2)cc1`: the inhibition is 73.3% (inactive).

For the compound `CC1CCc2nc(NC(=O)CN3CCN(Cc4ccc5c(c4)OCO5)CC3)sc2C1` (centres undefined), the inhibition was 64.4% (inactive).

As to `O=C(O)c1ccccc1NC(=S)NC(=O)c1sc2ccccc2c1Cl`, the inhibition was -3.63% (inactive).

Take `CCOC(=O)C(C)Sc1nc(=O)n2ccccc2n1` (centres undefined): the inhibition was -0.38% (inactive).

Take `Clc1cccc(Cl)c1CSc1nnc(CN2CCOCC2)n1-c1ccccc1`: the inhibition is -7.41% (inactive).

With `O=C(O)CCC(=O)Nc1ccc(Br)cc1C(=O)c1ccc(Cl)cc1`, the inhibition was -5.88% (inactive).

With `COc1ccccc1COCC(O)CN(Cc1ccco1)Cc1ccccc1O` (centres undefined), the inhibition was 11.4% (inactive).

In the case of `COc1ccc(/C=C/C(=O)C(C)(C)C)cc1OC`, the inhibition was 7.04% (inactive).

As to `COc1ccc(/C=C/C(=O)O)cc1OC`, the inhibition is -4.92% (inactive).

Consider `CCOC(=O)c1cc(-c2ccccc2)sc1NC(=O)C(C)OC(=O)c1ccncc1` (centres undefined), for which the inhibition was 0.66% (inactive).

As to `C=CCSc1nc(C)cc(C(=O)OCC)c1C#N`, the inhibition is -3.16% (inactive).

As to `COc1ccccc1C(=O)O/N=C(\c1ccccc1)c1ccncc1`, the inhibition is 3.28% (inactive).

In the case of `CCOc1cccc(/C=C/C(=O)O)c1`, the inhibition is 4.51% (inactive).

Turning to `CCOC(=O)N/N=C/C=C/c1ccccc1`, the inhibition is -6.43% (inactive).

For `Oc1csc(Cc2nc(-c3ccc(Br)cc3)cs2)n1`, the inhibition is 38.3% (inactive).

Take `Cc1cccc(NC(=O)c2c(O)c3cccc4c3n(c2=O)CCC4)n1`: the inhibition is -9.1% (inactive).

Take `CCCCNC(=O)c1c(O)c2cccc3c2n(c1=O)CCC3`: the inhibition is 3.46% (inactive).

`CCNCCNC(=O)c1c(O)c2cccc3c2n(c1=O)CCC3`: the inhibition was 1.67% (inactive).

Consider `O=C(Nc1ccccn1)c1c(O)c2cccc3c2n(c1=O)CCC3`, for which the inhibition is -3.22% (inactive).

`O=C(NCc1cccnc1)c1c(O)c2cccc3c2n(c1=O)CCC3`: the inhibition is -3.06% (inactive).

With `CNC(=O)c1c(O)c2cccc3c2n(c1=O)CC3`, the inhibition was -2% (inactive).

Regarding `COc1ccc(-n2cnnc2SCC(=O)Nc2cccnc2Cl)cc1`, the inhibition is 2.1% (inactive).

As for `O=C(Nc1nccs1)c1ccc(Cl)c(S(=O)(=O)N2CCOCC2)c1`, the inhibition was -20.2% (inactive).

Turning to `CC1C(c2ccccc2)=NNc2nc3c(c(=O)n(C)c(=O)n3C)n21` (centres undefined), the inhibition is -9.85% (inactive).

Take `Cc1cccc2c1CC(C)(C)N=C2C1=C(O)CC(C)(C)CC1=O`: the inhibition is 2.19% (inactive).

As for `CC(=O)Nc1ccc(NC(=O)CCc2nc3ccccc3c(=O)[nH]2)cc1`, the inhibition is 2.86% (inactive).

`O=c1[nH]c(=O)n(CCc2ccccc2)c(O)c1C=NCc1ccc2c(c1)OCO2`: the inhibition was -3.13% (inactive).

Regarding `COc1cc(/C=C/C(=O)CC(=O)/C=C/c2ccc(O)c(OC)c2)ccc1O`, the inhibition was 7.76% (inactive).

Take `O=C(/C=C/c1c[nH]c2ccccc12)c1c(O)n(CCc2ccccc2)c(=O)[nH]c1=O`: the inhibition is 22.5% (inactive).

On to `COc1ccc(/C=C/C(=O)c2c(O)n(CCC3=CCCCC3)c(=O)[nH]c2=O)cc1OC`, for which the inhibition was 36.6% (inactive).

Consider `Cn1c(N)c(C(=O)/C=C/c2ccccc2)c(=O)[nH]c1=O`, for which the inhibition was -9.59% (inactive).

On to `Cc1cc(C)c(C(=O)/C=C/c2ccc3c(c2)OCO3)c(=O)[nH]1`, for which the inhibition was -2.72% (inactive).

Regarding `CCCCn1c(O)c(C(CC)=NCc2ccc3c(c2)OCO3)c(=O)[nH]c1=O`, the inhibition is -0.92% (inactive).

As to `CCCCn1c(O)c(C(C)=NCc2ccc3c(c2)OCO3)c(=O)[nH]c1=O`, the inhibition is 10.3% (inactive).

On to `COc1ccc(CN(C)CC(=O)Nc2sc3c(c2C#N)CCC3)cc1OC`, for which the inhibition is 3.36% (inactive).

With `Cc1ccc(/C=N/NC(=O)CCCOc2ccc(Cl)cc2Cl)cc1[N+](=O)[O-]`, the inhibition was -5.05% (inactive).
